From PubChem
SARS PLpro yeast-1 – blocks SARS-CoV papain-like protease in a yeast assay | S. cerevisiae expressing SARS-CoV PLpro, growth rescue | Potency, µM (titrated, usually from 32.9 µM), inactives show top-dose activity, positive = growth rescue, actives largely listed as activators | 0.19% of 330,000 active | AID 485353; calls by dose curve; further: potency means the concentration at half of the fitted maximal effect; 0% is about no effect; nearly all actives have a fitted effect of over 55% in size
LmPK inhibitor – inhibitors of Leishmania mexicana pyruvate kinase; Q27686; purified LmPK, Kinase-Glo ATP luminescence, 1 h; Potency, µM (highest dose often 57.5 µM), for inactives: top-dose activity change, negative = inhibition, hits mostly inhibitors; 0.37% of 290,000 active; AID 1721; further: potency means the concentration at half of the fitted maximal effect; on the % scale 0 is the no-effect control and ±100 the full control effect
Target sequence (Q27686 whole entry, looked up): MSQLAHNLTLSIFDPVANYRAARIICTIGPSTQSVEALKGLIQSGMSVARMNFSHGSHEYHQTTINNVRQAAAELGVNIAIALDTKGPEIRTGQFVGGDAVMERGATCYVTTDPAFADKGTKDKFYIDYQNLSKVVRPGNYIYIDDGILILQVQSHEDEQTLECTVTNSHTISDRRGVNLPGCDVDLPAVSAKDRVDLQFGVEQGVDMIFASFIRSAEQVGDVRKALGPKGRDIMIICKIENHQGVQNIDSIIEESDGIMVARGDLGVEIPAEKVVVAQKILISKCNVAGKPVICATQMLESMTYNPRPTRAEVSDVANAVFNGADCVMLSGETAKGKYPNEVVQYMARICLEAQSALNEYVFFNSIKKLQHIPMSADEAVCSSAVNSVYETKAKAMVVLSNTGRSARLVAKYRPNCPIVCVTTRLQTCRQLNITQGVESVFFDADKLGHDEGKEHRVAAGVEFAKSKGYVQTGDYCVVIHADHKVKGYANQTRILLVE
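Kinase-Glo luminescence read after 1 h RT reaction of 0.1 nM LmPK with 0.5 mM PEP and 0.1 mM ADP. Activity scaled between uninhibited and enzyme-free controls.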
Sm TGR block – blocks Schistosoma mansoni thioredoxin glutathione reductase; 3% of 360,000 active; Q962Y6; Potency, µM (doses to about 114 µM), inactives show at the top dose activity change, negative = inhibition, usual class: inhibitors; purified TGR, DTNB reduction, TNB absorbance 405 nm; further: potency means the concentration at half of the fitted maximal effect; on the % scale 0 is the no-effect control and ±100 the full control effect; nearly all actives have a fitted effect of over 60% in size
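TGR 20 nM + NADPH 100 uM (dispensed conc.), cpd preinc 15 min RT; start with NADPH (500 uM addition) then DTNB (15 mM addition). Kinetic TNB absorbance, 405 nm filter. Four-parameter Hill fit across titration.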
Tb PYK inh – T. brucei pyruvate kinase inhibition | TbPYK enzyme, Kinase-Glo Plus ATP luminescence, 45 min | Potency, µM (highest dose often 76.8 µM), for inactives: top-dose activity, negative = inhibition, actives largely listed as inhibitors | 0.12% of 410,000 active | AID 624173; further: potency means the concentration at half of the fitted maximal effect; on the % scale 0 is the no-effect control and ±100 the full control effect; nearly all actives have a fitted effect of over 50% in size
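TbPYK + substrate in 50 mM TEA pH 7.2, 100 mM KCl, 10 mM MgCl2, 0.05% BSA, 0.01% Tween-20; cpd pinned; ADP 130 uM final; 45 min RT; Kinase-Glo Plus 10 min; luminescence endpoint.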
RE007 growth inh – less growth of the S. pombe RE007 Vpr strain | AID 651644 | 0.21% of 360,000 active | Potency, µM (doses to about 92.2 µM), inactives show at the highest dose activity change, negative = less growth, usual class: inhibitors | S. pombe RE007 Vpr strain, BacTiter-Glo ATP luminescence, 24 h; active means well fitted falling curve with a large enough effect; inconclusive means small, poorly fitted or top-dose-only effect; inactive means no such curve, though single readings can be large or run the other way; further: potency means the concentration at half of the fitted maximal effect; on the % scale 0 is the no-effect control and ±100 the full control effect; nearly all actives have a fitted effect of over 50% in size
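Fission yeast strain RE007, carrying one chromosomally integrated HIV-1 vpr copy, was seeded at OD 0.01 in PMG+AL medium with 23 nL pinned compound. After 24 h at 30 °C and 99% humidity, viability was read by BacTiter-Glo luminescence.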
NS1 function inh – influenza NS1 inhibition; Potency, µM (doses to about 46.1 µM), for inactives: top-dose activity, positive = more growth; 0.4% of 270,000 active; calls by dose curve; further: potency means the concentration at half of the fitted maximal effect; actives are rising curves; nearly all actives have a fitted effect of over 50% in size
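Recovery from NS1-induced slow growth read by OD600 in budding yeast switched to galactose assay medium (pH 6.0, -URA) at 1:100 dilution. Compound 23 nl per well; the matching strain lacking NS1 serves as control.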
SARS PLpro yeast-2 – Validates SARS-CoV PLpro inhibitor hits in yeast. shares compounds with SARS PLpro yeast-1. yeast expressing SARS-CoV PLpro, growth phenotype rescue. calls only. 19% of 1,000 active. AID 652038; call rule not given here
* hit, by the source's call; i = inactive; ? = inconclusive; . = no result shown; + = active, no number; [ ] = dose if it differs, or a comment. An excerpt weighted towards active compounds, which were near 3.3% of everything screened. Unless noted, the call rests on the fitted dose curve; in most records, active means well fitted curve in the direction sought with a large enough effect; inconclusive means small, poorly fitted or top-dose-only effect, or another doubt; inactive means no such curve, though single readings can be large; an effect the other way counts as inactive or inconclusive.

SMILES	SARS PLpro yeast-1	LmPK inhibitor	Sm TGR block	Tb PYK inh	RE007 growth inh	NS1 function inh	SARS PLpro yeast-2
Fc1ccc(C(NCCc2ccc(Cl)cc2)c2nnc(-c3ccccc3Cl)o2)cc1 (configuration not stated)	.	.	-2%	-6%	.	.	.
Cc1ccc(-c2noc(COc3ccc4c(c3)OCO4)n2)cc1	13µM*	-6%	7%	2%	-5%	-1%	i
CC(C)(C)n1ncc(Oc2ccccc2[N+](=O)[O-])c(Cl)c1=O	?	4%	-4%	-4%	9%	-24%	i
CSc1cccc(NC(=O)c2ccc3c(c2)c(C)c(C)n3Cc2ccc(F)cc2)c1	.	.	2%	1%[15.4 µM]	.	.	.
COC(=O)CNC(c1ccccc1)c1cc(C)ccc1NC(=O)c1cccc(Cl)c1 (configuration not stated)	?	4%	0%	-4%	-12%	-37%	i
Cc1ccc(-c2onc(C)c2C)cc1S(=O)(=O)NCc1cccs1	.	.	3%	4%	.	.	.
CCCCC(c1nnnn1Cc1ccco1)N1CCN(c2nc3ccccc3s2)CC1 (configuration not stated)	-9%	1%	?	-4%	4%	-128%	.
COc1ccc(-n2c(/C=C/c3cccc(C(F)(F)F)c3)nc3ccccc3c2=O)cc1Cl	.	.	4%	1%	.	.	.
Cc1ccc2nc(NC(=O)CSc3nccn3Cc3ccc(Cl)cc3)sc2c1	.	.	1%	-2%	.	.	.
Cn1nnc(NC(=O)c2ccco2)n1	-4%	0%	25%	6%	10%	3%	.
Cc1noc(C)c1-c1ccc2ncnc(NCc3cccc(-c4ccccc4)c3)c2c1	-7%	.	0%	.	.	.	.
COc1ccc(C=NNC(=O)c2ccccc2NS(=O)(=O)c2cccs2)cc1O	14%	.	.	4%	4%	.	.
O=C(Nc1nc2ccccc2s1)c1cc(-c2ccco2)nc2ccccc12	6%	1%	-33%	-6%	-8%	0%	.
COc1ccc(S(=O)(=O)N(CC(=O)N2CCN(c3ccccc3OC)CC2)c2ccccc2)cc1	4.5µM*	1%	0%	7%	27%	?	i
C/C(=N\NC(=O)C(C)n1nc(C)c([N+](=O)[O-])c1C)c1ccccc1O (configuration not stated)	?	4%	3%	?	3%	15%	i
O=C(Nc1nc(-c2ccccc2)cs1)c1ccc2c(=O)n3c(nc2c1)CCCCC3	?	4%	4%	5%	-13%	?	i
O=C(O)COc1ccccc1/C=N/NC(=O)CNC(=O)c1ccco1	0.4µM*	0%	-17%	-10%	-6%	15%	i
O=C1c2ccccc2NC(c2cn[nH]c2-c2ccc(Cl)cc2)N1O (configuration not stated)	7.9µM*	-1%	-18%	-20%	-13%	19%	?
COc1ccc(CCn2c(C)cc(C(=O)CCl)c2C)cc1OC	10µM*	6%	11µM*	-3%	2%	.	+
O=C(C1CCC1)N1CCc2cc(S(=O)(=O)NCc3ccc(F)cc3)ccc21	.	.	-1%	-7%	.	.	.
CCCCS(=O)(=O)N[C@@H](Cc1ccc(OCCCCC2CCNCC2)cc1)C(=O)O	.	.	.	3%	.	.	.
C/C(CC(=O)Nc1ccc(N(C)C)cc1)=N\NC(=O)Cc1csc(N)n1	18µM*	-2%	-4%	-11%	1%	?	i
COc1ccc(N2C(=O)CC(N3CCN(c4cccc(Cl)c4)CC3)C2=O)cc1 (configuration not stated)	-7%	2%	32%	0%	4%	7%	.
O=[N+]([O-])c1ccc(CN2CCN(c3ccccc3Cl)CC2)o1	-12%	-4%	0%	0%	0%	-5%	.
COc1cc(OC)c(Nc2nc3ccccc3nc2-n2nc(C)cc2C)cc1Cl	.	.	1%	-2%	.	.	.
SMILES	SARS PLpro yeast-1	LmPK inhibitor	Sm TGR block	Tb PYK inh	RE007 growth inh	NS1 function inh	SARS PLpro yeast-2
CCN(CC)c1ccc(/C=N/NC(=O)CCC(=O)NCc2ccccc2)c(O)c1	4µM*	5%	-2%	-10%	11%	-2%	i
CN(c1ncnc2onc(-c3cccc(Cl)c3)c12)C1CCCCC1	.	.	5%	0%	.	.	.
Cc1ccc(Nc2nc(-c3ccc(C)cc3)c(CC(=O)O)s2)cc1	-3%	5%	?	-12%	-7%	4%	.
COc1ccccc1Cc1nc2ccccc2nc1SCC(=O)NCc1ccccc1Cl	.	.	4%	-2%	.	.	.
CCOc1ccccc1CNC(=O)CCNC(=O)Cn1ccc2ccccc2c1=O	?	2%	-8%	-2%	-7%	3%	i
CCN1C(=O)/C(=C2\C=Cc3ccccc3N2CC)OC1=S	.	.	.	7%	1%	-40%	.
COC(=O)C1=C(C(=O)OC)[C@@H]2Nc3ccccc3[C@@]23C[C@@H](C(=O)OC)N(S(=O)(=O)c2ccc(Br)cc2)C3=N1	.	-1%[11.5 µM]	.	.	.	.	.
O=C(O)c1ccc(N=NN2CCCCCC2)cc1	13µM*	-2%	-15%	-6%	18%	16%	i
CC(=O)c1ccc(N(C)C)cc1	2.8µM*	-2%	5%	-5%	-11%	-10%	i
Cc1oc(-c2ccccc2F)nc1CSCC(=O)NCc1ccccc1	.	.	0%	7%	.	.	.
O=C(O)c1cccc(NC(=S)N/N=C/c2ccccn2)c1	5µM*	5%	44%	5%	5%	.	+
CCCCOC(=O)C[N+](C)(C)CCOC1CC2CCC1(C)C2(C)C (configuration not stated)	.	-1%	-13%	-2%	7%	1%	i
COc1cccc(C(=O)Oc2c(CN3CCOCC3)cc(Cl)c3cccnc23)c1	?	7%	-13%	2%	-24%	-11%	i
Cc1nc2ccccc2c(=O)[nH]1	-3%	-5%	-8%	8%	-7%	4%	.
COc1ccc(CNC(=O)c2ccc(S(=O)(=O)N3CCCC3)cc2)cc1OC	?	-4%	1%	1%	5%	0%	i
COc1ccccc1NCC(=O)N/N=C/C=C/c1ccccc1	?	-2%	-4%	3%	10%	?	i
CC(C)NC(=S)N/N=C/c1cc(Br)ccc1O	?	0%	-18%	-14%	-14%	-8%	+
Cn1cc(/C=N/n2cnc3scc(-c4ccccc4)c3c2=O)c2ccccc21	?	4%	-29%	1%	-13%	13%	+
O=c1c2ccccc2nc(COc2ccccc2)n1/N=C/c1cc([N+](=O)[O-])ccc1O	5.6µM*	-7%	-4%	4%	?	-29%	?
C=CCn1c(SCC(=O)NCC2CCCO2)nc2scc(-c3ccc(OC)cc3)c2c1=O (configuration not stated)	0%	7%	2%	7%	6%	2%	.
Cc1ccc(NC(=O)/C=C\C(=O)N(c2ccc(C(C)C)cc2)C(C(=O)NCc2ccco2)c2ccc(F)cc2)cc1 (configuration not stated)	.	.	-26%	-2%	.	.	.
